Test results taken from ChEMBL document CHEMBL3988442, “University of Dundee, Small-Polar-MMV Screening Library” (2021).
For part of these data: Measured potencies and affinities stand elsewhere.

Key:
Design in all cases: scale not given: direction of the effect not stated beside the values
[1] = molecular target: Protein translocase subunit SecA (Escherichia coli (strain K12)) (UniProt P10408); experiment: Assay to Identify E. coli SecA ATPase Inhibitors; type: functional; details: 30 µM
[2] = molecular target: T1, Ubiquitin-activating enzyme e1, putative (Leishmania donovani (strain BPK282A1)) (UniProt E9BSI1); experiment: Leishmania donovani Ubiquitin Activating Enzyme (LdE1); type: functional; details: 30 µM
T1 sequence (whole entry): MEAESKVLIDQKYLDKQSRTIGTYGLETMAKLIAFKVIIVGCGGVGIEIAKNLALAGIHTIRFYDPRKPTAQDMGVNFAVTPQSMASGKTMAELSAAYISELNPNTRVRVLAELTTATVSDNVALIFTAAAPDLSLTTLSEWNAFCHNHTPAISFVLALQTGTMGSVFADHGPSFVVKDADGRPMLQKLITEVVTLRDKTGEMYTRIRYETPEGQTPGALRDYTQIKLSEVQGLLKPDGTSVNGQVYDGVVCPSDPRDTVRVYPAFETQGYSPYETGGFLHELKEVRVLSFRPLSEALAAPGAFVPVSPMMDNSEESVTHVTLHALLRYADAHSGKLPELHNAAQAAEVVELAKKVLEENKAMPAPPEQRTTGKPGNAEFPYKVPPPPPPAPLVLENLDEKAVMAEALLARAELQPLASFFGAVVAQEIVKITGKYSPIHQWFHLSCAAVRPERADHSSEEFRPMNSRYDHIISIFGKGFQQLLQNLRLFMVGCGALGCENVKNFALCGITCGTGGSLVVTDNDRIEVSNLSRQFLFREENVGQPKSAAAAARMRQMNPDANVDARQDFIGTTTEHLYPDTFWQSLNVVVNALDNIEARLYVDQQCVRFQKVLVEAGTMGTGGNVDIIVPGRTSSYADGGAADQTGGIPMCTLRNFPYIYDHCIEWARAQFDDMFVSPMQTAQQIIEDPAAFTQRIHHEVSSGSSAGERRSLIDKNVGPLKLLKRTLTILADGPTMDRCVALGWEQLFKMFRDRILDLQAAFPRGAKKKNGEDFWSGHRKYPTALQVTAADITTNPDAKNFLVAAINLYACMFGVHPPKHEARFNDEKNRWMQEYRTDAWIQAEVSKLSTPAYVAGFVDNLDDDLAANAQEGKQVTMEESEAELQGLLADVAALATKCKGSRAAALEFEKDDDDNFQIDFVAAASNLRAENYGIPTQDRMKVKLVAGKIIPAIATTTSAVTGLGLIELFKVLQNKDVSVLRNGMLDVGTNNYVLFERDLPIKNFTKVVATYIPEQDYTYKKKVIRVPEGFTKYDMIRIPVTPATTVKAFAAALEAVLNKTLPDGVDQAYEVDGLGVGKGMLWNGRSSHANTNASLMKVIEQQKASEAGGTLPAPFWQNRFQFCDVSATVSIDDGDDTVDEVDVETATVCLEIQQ

[3] = molecular target: Sialic acid-binding Ig-like lectin 9 (Homo sapiens) (UniProt Q9Y336); experiment: Hs-Siglec9 ALPHAscreen SOP 20170721; details: 10 µM
Trypanosoma cruzi = experiment: Trypanosoma cruzi phosphomannomutase and mannose-1-phosphate guanylyltransferase assay; type: functional; details: 10 µM
[4] = molecular target: T2, Arginase-2, mitochondrial (Homo sapiens) (UniProt P78540); experiment: in vitro enzyme assay to detect the production of urea directly proportional to the activity of Arginase II; type: functional; details: 33.3 µM; further: in the data most compounds retested in dose-response had high values
T2 sequence (whole entry): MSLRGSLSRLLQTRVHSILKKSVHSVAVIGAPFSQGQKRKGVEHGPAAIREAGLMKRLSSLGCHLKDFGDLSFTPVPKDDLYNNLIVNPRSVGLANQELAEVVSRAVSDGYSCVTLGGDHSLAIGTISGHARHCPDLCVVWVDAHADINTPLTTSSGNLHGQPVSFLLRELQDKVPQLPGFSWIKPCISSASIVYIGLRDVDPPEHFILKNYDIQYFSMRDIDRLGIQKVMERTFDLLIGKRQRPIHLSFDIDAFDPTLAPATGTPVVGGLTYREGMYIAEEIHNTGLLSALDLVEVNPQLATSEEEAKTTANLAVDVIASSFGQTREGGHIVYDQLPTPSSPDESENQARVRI

[5] = molecular target: T3, Proteasome subunit beta (Trypanosoma cruzi) (UniProt O96673); experiment: Trypanosoma cruzi proteasome chymotrypsin-like activity (TcProtChymo) assay.; further: in the data most compounds retested in dose-response had high values; type: functional; details: 9.37 µM
T3 sequence (whole entry): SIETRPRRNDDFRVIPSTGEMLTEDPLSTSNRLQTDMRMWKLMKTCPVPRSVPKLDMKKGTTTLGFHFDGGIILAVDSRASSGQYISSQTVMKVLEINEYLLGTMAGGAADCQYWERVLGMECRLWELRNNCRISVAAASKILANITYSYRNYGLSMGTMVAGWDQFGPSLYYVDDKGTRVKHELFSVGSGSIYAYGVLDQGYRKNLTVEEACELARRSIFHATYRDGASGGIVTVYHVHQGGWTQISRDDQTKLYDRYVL

Homo sapiens = species on record: Homo sapiens; experiment: To identify inhibition of the IFN signalling (Jak-Stat) pathway via expression of an eGFP reporter gene under the control of an IFN-stimulated response element (ISRE) containing MxA promoter.; type: functional; details: 30 µM
[6] = molecular target: T4, Tyrosyl-tRNA synthetase, putative (Trypanosoma cruzi (strain CL Brener)) (UniProt Q4DSP6); experiment: Trypanosoma cruzi tyrosyl tRNA synthetase (TcYRS) _High Tyrosine SOP; type: functional; details: 30 µM; further: in the data most compounds retested in dose-response had high values
T4 sequence (whole entry): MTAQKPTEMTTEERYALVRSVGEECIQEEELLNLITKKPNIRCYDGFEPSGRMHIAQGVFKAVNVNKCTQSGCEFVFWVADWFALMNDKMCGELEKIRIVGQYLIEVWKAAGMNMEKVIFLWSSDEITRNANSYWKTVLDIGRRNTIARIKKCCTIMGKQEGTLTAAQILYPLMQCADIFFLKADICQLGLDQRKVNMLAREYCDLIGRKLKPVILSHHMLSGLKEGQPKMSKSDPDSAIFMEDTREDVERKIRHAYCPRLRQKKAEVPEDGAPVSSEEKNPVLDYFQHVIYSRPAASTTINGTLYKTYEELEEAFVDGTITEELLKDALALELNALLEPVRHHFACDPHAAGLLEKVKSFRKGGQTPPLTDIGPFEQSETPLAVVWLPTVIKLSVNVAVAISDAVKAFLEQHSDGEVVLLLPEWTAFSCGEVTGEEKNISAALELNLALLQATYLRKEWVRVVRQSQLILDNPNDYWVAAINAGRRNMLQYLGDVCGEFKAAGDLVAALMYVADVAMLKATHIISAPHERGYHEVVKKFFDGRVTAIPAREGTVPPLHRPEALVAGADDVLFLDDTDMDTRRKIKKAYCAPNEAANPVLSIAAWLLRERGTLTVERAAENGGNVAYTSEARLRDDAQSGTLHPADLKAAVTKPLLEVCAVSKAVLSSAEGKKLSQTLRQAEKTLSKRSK

[7] = molecular target: T4, Tyrosyl-tRNA synthetase, putative (Trypanosoma cruzi (strain CL Brener)); experiment: Trypanosoma cruzi tyrosyl tRNA synthetase (TcYRS) SOP; type: functional; details: 30 µM
[8] = molecular target: Chromo domain-containing protein 1 (Saccharomyces cerevisiae (strain ATCC 204508 / S288c) (Baker's yeast)) (UniProt P32657); experiment: ScCHD-1 Enzyme Inhibition Assay; type: functional; details: 30 µM; further: in the data most compounds retested in dose-response had high values
Sequence of Chromo domain-containing protein 1 (Saccharomyces cerevisiae (strain ATCC 204508 / S288c) (Baker's yeast)) (P32657 whole entry, the tested form may be a part): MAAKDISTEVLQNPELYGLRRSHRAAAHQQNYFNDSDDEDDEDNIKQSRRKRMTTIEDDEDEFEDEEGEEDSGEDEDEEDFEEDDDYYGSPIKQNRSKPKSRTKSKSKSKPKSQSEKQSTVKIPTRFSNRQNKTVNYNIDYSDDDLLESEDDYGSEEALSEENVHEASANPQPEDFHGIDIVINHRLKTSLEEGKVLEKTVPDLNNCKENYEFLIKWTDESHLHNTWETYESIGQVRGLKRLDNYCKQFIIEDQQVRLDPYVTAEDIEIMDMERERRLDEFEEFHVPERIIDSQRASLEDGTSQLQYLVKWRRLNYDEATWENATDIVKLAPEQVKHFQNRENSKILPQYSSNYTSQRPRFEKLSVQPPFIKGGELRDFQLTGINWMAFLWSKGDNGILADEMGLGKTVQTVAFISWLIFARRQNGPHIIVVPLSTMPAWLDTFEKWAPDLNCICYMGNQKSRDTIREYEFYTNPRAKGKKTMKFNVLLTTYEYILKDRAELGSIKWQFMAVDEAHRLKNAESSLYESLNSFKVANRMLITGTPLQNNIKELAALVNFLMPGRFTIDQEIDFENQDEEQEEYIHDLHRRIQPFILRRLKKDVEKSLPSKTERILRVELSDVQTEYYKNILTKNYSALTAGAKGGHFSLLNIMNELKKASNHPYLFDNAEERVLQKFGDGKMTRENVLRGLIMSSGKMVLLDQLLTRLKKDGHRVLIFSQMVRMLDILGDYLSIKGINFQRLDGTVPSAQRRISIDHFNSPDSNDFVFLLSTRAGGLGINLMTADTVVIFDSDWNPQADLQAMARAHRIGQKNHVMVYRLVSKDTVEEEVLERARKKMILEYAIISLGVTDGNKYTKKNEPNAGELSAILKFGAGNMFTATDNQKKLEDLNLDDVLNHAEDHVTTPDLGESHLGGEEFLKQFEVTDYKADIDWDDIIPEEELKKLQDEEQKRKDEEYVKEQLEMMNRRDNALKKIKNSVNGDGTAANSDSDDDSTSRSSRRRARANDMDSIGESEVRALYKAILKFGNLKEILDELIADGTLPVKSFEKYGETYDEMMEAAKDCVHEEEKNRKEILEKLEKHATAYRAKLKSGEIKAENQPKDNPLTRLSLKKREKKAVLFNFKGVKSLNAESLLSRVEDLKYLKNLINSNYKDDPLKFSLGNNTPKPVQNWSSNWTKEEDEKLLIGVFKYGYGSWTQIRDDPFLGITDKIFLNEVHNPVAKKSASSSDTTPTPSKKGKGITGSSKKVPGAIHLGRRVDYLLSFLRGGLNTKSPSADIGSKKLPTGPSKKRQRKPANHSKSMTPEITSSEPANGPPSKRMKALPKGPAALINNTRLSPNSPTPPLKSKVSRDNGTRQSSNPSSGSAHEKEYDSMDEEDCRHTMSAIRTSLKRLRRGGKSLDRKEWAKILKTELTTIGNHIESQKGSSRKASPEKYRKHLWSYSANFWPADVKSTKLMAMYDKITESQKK

Sequence of Sialic acid-binding Ig-like lectin 9 (Homo sapiens) (Q9Y336 whole entry): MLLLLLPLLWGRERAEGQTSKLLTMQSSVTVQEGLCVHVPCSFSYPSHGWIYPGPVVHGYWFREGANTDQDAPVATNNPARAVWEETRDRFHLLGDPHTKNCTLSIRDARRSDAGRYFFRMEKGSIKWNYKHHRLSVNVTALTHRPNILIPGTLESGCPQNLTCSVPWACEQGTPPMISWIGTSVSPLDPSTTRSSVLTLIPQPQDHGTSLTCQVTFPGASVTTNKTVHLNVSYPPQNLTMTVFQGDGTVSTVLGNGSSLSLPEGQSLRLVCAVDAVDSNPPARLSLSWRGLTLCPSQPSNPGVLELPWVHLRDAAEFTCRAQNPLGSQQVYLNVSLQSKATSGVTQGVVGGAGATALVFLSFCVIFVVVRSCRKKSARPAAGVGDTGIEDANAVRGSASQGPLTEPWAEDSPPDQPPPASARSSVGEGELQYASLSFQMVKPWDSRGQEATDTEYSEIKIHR
Sequence of Protein translocase subunit SecA (Escherichia coli (strain K12)) (P10408 whole entry): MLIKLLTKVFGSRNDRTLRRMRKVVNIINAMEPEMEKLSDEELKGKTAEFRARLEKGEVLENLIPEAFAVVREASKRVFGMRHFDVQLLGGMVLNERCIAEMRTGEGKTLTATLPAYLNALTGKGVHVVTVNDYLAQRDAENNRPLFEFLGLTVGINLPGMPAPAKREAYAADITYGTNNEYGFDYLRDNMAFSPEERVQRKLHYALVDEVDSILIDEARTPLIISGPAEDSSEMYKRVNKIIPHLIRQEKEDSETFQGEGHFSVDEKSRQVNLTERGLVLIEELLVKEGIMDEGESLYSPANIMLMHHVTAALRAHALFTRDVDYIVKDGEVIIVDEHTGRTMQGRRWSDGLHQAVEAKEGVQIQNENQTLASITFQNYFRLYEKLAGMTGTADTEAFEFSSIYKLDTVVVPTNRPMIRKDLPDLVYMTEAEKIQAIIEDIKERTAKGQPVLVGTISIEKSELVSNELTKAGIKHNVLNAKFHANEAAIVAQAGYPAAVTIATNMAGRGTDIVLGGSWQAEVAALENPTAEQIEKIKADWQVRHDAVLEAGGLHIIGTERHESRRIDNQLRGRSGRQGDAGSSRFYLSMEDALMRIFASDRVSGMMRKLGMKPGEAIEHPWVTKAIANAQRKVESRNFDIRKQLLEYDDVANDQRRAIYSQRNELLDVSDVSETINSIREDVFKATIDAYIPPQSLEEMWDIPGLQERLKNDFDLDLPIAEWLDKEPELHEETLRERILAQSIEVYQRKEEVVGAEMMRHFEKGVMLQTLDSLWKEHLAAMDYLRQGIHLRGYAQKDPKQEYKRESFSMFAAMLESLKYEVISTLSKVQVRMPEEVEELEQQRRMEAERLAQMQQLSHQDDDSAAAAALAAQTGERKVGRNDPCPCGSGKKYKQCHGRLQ

Row | SMILES | Percent Effect [1] [%] | Percent Effect [2] [%] | Percent Effect [3] [%] | Percent Effect (Trypanosoma cruzi) [%] | Percent Effect [4] [%] | Percent Effect [5] [%] | Percent Effect (Homo sapiens) [%] | Percent Effect [6] [%] | Percent Effect [7] [%] | Percent Effect [8] [%]
1 | Cc1ccccc1-c1cncc(C2CCN(C(C)C)CC2)n1 | -10.1 | 12 | 6.88 | 3.55 | -1.77 | 8.37 | -7.37 | 7.41 | 17.5 | -27.9
2 | Cc1cc(NC(=O)CCN(CC2CCOC2)C2CC2)no1 (stereo not given) | -3.2 | 21.3 | -0.377 | 1.21 | -2.22 | 10.3 | 8.07 | 3.68 | 15.4 | -13.2
3 | CC(C)(C)c1nnc(CN2CCCC(Cn3cncn3)C2)o1 (stereo not given) | -2.1 | -2.56 | 0.0313 | 4.41 | 0.41 | -1.79 | 8 | 2.39 | 1.21 | -1.8
4 | Cc1cncc(C2CCCN(Cc3cccn3C)C2)n1 (stereo not given) | -2.21 | 12 | 2.11 | -0.592 | -6.64 | 10.5 | 6.97 | 9.52 | 12.5 | -15.4
5 | c1cnc(OCc2nnc3n2CCN(CC2CC2)C3)nc1 | -6.05 | 1.3 | 5.56 | 2.04 | -5.67 | 2.91 | -10.7 | 3.68 | 7.69 | 2.01
6 | Cc1ccc(-c2cc(CN3CCOC(Cn4cncn4)C3)on2)cc1 (stereo not given) | -2.91 | 5.2 | 4.78 | -0.56 | -1.43 | 1.4 | 12.8 | 10.8 | 18.8 | -5.72
7 | O=C(NC[C@]1(O)CN(Cc2ccccc2F)C[C@H]1O)c1ccccn1 | -1.11 | 12 | -1.14 | -2.37 | 1.33 | 10.5 | 6.15 | 4.23 | 15 | -24.1
8 | CN(C)CC(=O)N1CCC2(CC(=O)N(c3cccc(C#N)c3)C2)C1 (stereo not given) | -7.09 | 6.49 | -3.56 | -4.58 | -5.67 | 13 | 3.5 | 2.63 | 5.13 | -1.61
9 | Cc1cc(C(=O)NC2CCc3nc(C)cn3C2)[nH]n1 (stereo not given) | -3.96 | 2.67 | 4.26 | -0.803 | 1.77 | 5.68 | 3.16 | 3.68 | 5.13 | -7.74
10 | CC(C)Oc1ncccc1CNC(=O)c1ccco1 | -4.42 | 16 | 0.422 | 0.402 | 5.32 | 13.5 | 7.02 | 5.79 | 17.9 | -8.28
11 | CN(C(=O)CN1CCOC(Cn2cccn2)C1)c1nccs1 (stereo not given) | -7.38 | 18.2 | 0.761 | 4.29 | -4.71 | 11.8 | -5.33 | 3.92 | 21.2 | -15
12 | Cc1cc(OCC(=O)N2CCCC(c3noc(C)n3)C2)no1 (stereo not given) | 2.24 | 13.3 | -8.66 | -4.62 | 4.88 | 19.8 | 17.5 | -0.526 | 2.56 | -9.02
13 | CNC(=O)[C@@H]1C[C@H]2CN(Cc3nccs3)C[C@H]2N1C | 0.644 | 27.3 | -2.68 | 0.75 | 2.28 | 19.7 | 11.3 | 12.6 | 22.5 | -5.35
14 | OC(COc1ccc(F)cc1)CN1CCC(Cn2cccn2)CC1 (stereo not given) | 0.447 | 18.2 | 8.44 | 0.933 | -5.12 | 6.14 | -5.99 | 10.8 | 23.5 | -4.98
15 | CCc1nnc(CN2CCCC(c3cc(C(F)(F)F)[nH]n3)C2)o1 (stereo not given) | -0.463 | 0 | -0.304 | -4.22 | 3.1 | 15.3 | -7.26 | 1.58 | -2.56 | -3.78
16 | CC(C)CN1CCC2(CCN(Cc3ccsc3)CC2)C1=O | -2.7 | 11.7 | 1.92 | 0.938 | 0.913 | 6.78 | -29.8 | 8.7 | 12.5 | 1.04
17 | CCc1ncc2c(n1)CN(CC(=O)Nc1ccc(Cl)cn1)CC2 | -4.26 | -2.67 | 4.13 | 1.21 | 2.66 | 4.83 | 4.95 | 8.95 | 7.69 | -9.89
18 | CC(C)(C)n1ncc2c1NC(=O)CC2c1ccc(OCC(N)=O)cc1 (stereo not given) | -6.78 | 5.41 | -0.0971 | 0.097 | 1.75 | 11.8 | -6.02 | 9.04 | 14.6 | -0.195
19 | CCc1nc(C2CCCN2C(=O)c2ccoc2C)no1 (stereo not given) | 2.59 | -2.56 | 10.5 | 0.469 | 5.74 | 2.3 | 17.4 | -0.478 | -18.1 | 0.101
20 | Cc1cccc(N2CCN(C(=O)Nc3cnn(CC(N)=O)c3)CC2)c1 | 0.381 | 20.5 | -9.92 | 5.73 | 6.56 | 1.28 | -6.7 | 4.31 | 25.3 | -4.54
21 | CN(C)CC(=O)N1C[C@H]2CCC[C@@]2(COc2ccccn2)C1 | -8.78 | 1.3 | 1.97 | -2.82 | -4.86 | 11.9 | 7.53 | -0.526 | 5.13 | -0.114
22 | CN1CCN(CC2CC2)C(=O)c2cnc(N3CCCC3)nc21 | -7.66 | 0 | 1.44 | -1 | -4.88 | 4.16 | 8.07 | -4.74 | -10.3 | -11.6
23 | Cc1ncncc1C(=O)Nc1cnn(CC(=O)NC2CCCC2)c1 | -3.38 | 20 | 2.3 | 2.96 | -0.443 | 10.8 | 8.96 | 1.06 | 12.5 | -20.3
24 | O=C(CCSc1ccc(F)cc1)NS(=O)(=O)c1ccc2c(c1)OCCO2 | -5.54 | -10.3 | -3.31 | 4.22 | -2.05 | 13.1 | 1.97 | -11 | -1.21 | -2.81
